From PubChem
Most compounds without a hit are left out; they make up all but 1.7% or so of the library.
GLP1R inv ag = GLP-1 receptor (human) inverse agonism; P43220; HEK293 GLP-1R CRE-luciferase, luminescence, 24 h; GLP-1R form is constitutively active; Potency, µM (highest dose often 38.3 µM), most hits filed as inhibitors; 410,000 tested, 1.6% active; AID 624417; also: nearly all actives have a fitted effect of over 55% in size
Target sequence (P43220 whole entry, looked up): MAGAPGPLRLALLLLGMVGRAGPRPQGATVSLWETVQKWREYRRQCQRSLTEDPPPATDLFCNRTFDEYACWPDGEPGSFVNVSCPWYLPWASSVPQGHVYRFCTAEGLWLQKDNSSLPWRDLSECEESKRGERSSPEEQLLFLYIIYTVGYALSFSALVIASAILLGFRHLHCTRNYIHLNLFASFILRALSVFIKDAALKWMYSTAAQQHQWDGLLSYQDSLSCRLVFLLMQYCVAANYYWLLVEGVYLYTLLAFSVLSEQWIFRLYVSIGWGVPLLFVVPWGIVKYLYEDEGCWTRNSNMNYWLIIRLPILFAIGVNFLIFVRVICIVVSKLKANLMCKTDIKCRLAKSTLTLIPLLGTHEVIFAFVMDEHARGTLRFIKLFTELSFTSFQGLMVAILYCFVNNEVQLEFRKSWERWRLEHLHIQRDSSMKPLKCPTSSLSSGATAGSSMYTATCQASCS
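Inverse agonism was detected as reduced cAMP-driven luciferase luminescence after 24 h compound treatment. The cells were HEK293 clones expressing constitutively active human GLP-1R with the reporter. Reporter-only and GPR119 cell lines served as counterscreen controls.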
GLP-1R agonist = GLP-1 receptor (human) agonism; P43220; HEK293 GLP-1R CRE-luciferase, luminescence, 4-6 h; cells express a hypersensitive GLP-1R form; Potency, µM (top dose mostly 45.6 µM), usual class: activators; 380,000 tested, 0.007% active
PTHR1 agonist = PTHR1 (human) receptor agonism | AID 743266 | 410,000 tested, 0.075% active | Potency, µM (top dose mostly 115 µM), most hits filed as activators | Q03431 | HEK293 GP2 PTHR1 cells, GloSensor cAMP luminescence, 1 h; also: nearly all actives have a fitted effect of over 55% in size
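HEK-293-derived GP2 cells expressing PTHR1 and a GloSensor cAMP reporter, 3,000/well, plated overnight, given luciferin plus IBMX (each 0.5 mM as added) for 1 h at 37 °C, then compound for 1 h at 37 °C. Luminescence was read after 15 min at room temperature.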
HEK293 tox = cytotoxicity in counter-screen for GLP-1R inverse agonists; HEK293 cAMP-luciferase reporter cells, luminescence, 24 h; Potency, µM (doses to about 38.3 µM), actives largely listed as inhibitors; 410,000 tested, 0.13% active;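 also: loss of luciferase light is scored as toxicity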
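Here, cytotoxicity is scored as loss of luminescence. The MLSMR collection was tested on cells seeded in medium containing 10% Nu serum, with a 24 hr compound exposure preceded by 12 hours of culture.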
Large screens that a line does not name were inactive. Calls follow the shape of the dose curve; as a rule, active = well fitted curve in the direction sought with a large enough effect; inconclusive = small, poorly fitted or top-dose-only effect, or another doubt; inactive = no such curve, though single readings can be large; an effect the other way counts as inactive or inconclusive.

COc1ccc(NCC(=O)n2c(C)c(C)c3ccccc32)cc1	none
C=CCN(c1ccccc1)S(=O)(=O)c1ccc2c(c1)NC(=O)C(C)C(=O)N2 (configuration not stated)	none
CCc1nc2c(OCc3ccc(C(F)(F)F)cc3)cccn2c1N(C)C(=O)C1CC1	GLP1R inv ag 14µM
COc1ccccc1N1CCN(C(=O)c2ccc(COc3cccc4c3OC(C)(C)C4)cc2)CC1	GLP1R inv ag 7.08µM
O=C(Nc1cccc(Cl)c1)OCCOC(=O)Nc1cccc(Cl)c1	GLP1R inv ag 10µM, HEK293 tox inconclusive
COC(=O)c1cn(NC(=O)C2CCC(C)CC2)c(=O)c2ccccc12 (configuration not stated)	none
S=C(Nc1ccc(Cl)cc1)NC1CC2CCC(C1)N2Cc1ccccc1 (configuration not stated)	GLP1R inv ag 7.1µM
COCCCNc1ccn2nc(-c3ccccc3)cc2n1	GLP1R inv ag 3.98µM
Cc1onc(-c2ccccc2)c1C(=O)N[C@@H]1C(=O)N2[C@@H](C(=O)O)C(C)(C)S[C@@H]12	none (no result: GLP1R inv ag, PTHR1 agonist, HEK293 tox)
CC1CCCCC12NC(=O)N(CC(=O)N1CCN(C(=O)c3ccco3)CC1)C2=O (configuration not stated)	none
CC(=O)O[C@H]1[C@@H](O)[C@H](O)[C@H](Oc2c(O)c(C)c3c4c2[C@@H](C)CC[C@@H]4[C@@H](C)C[C@H]3C=C(C)C)O[C@H]1C	GLP1R inv ag 11µM, HEK293 tox inconclusive
CCc1ccc(N2CCn3c2nc2c3c(=O)n(CCCc3ccccc3)c(=O)n2C)cc1	none (no result: GLP-1R agonist)
OCC1OC(OC2C(CO)OC(OC3C(CO)OC(O)C(O)C3O)C(O)C2O)C(O)C(O)C1O (configuration not stated)	none (no result: GLP1R inv ag, PTHR1 agonist, HEK293 tox)
COc1cccc(F)c1C(C[N+](=O)[O-])c1c(N)n(C)c(=O)n(C)c1=O (configuration not stated)	GLP1R inv ag 3.2µM, HEK293 tox inconclusive
Cc1ccc(C)c(S(=O)(=O)/N=C(/Nc2ccccc2)c2ccccc2)c1	GLP1R inv ag 10µM
Cc1ccc(C)c(NC(=O)COC(=O)COc2cccc3c2OC(C)(C)C3)c1	none
COCC(=O)OC/C(O)=C(\C#N)c1nc2ccccc2[nH]1	GLP1R inv ag 5.01µM, HEK293 tox inconclusive
COCCn1c(C)cc(C(=O)COC(=O)c2cccc(O)c2)c1C	GLP1R inv ag 0.89µM
Cc1cccc(CN2CCc3c([nH]c4ccccc34)C2CC(C)C)n1 (configuration not stated)	GLP1R inv ag 11µM
COc1ccc(C(CCNCc2ccc(OC(C)C)cc2)c2ccccc2OC)cc1 (configuration not stated)	GLP1R inv ag inconclusive, HEK293 tox inconclusive
Cn1c(=O)c2[nH]c(CCNC(=O)c3ccccc3)nc2n(C)c1=O	none
CCCc1cc(C(=O)N(C2CCCCC2)C2CCCCC2)no1	GLP1R inv ag 8.9µM
COc1ccc(C(=O)NC(c2ccccc2Cl)c2cc(Cl)c3cccnc3c2O)cc1 (configuration not stated)	GLP1R inv ag 1.78µM (no result: GLP-1R agonist)
O=S(=O)(O)OCC1OC(COS(=O)(=O)O)(C2(OS(=O)(=O)O)OC(CO)C(OS(=O)(=O)O)C(OS(=O)(=O)O)C2OS(=O)(=O)O)C(OS(=O)(=O)O)C1OS(=O)(=O)O (configuration not stated)	none (no result: GLP1R inv ag, PTHR1 agonist, HEK293 tox)
CCc1cccc(NS(=O)(=O)c2ccc3c(c2)NC(=O)C(C)S3)c1 (configuration not stated)	GLP1R inv ag 11µM
CCCCNC(=S)NNC(=O)CCn1nc(C)c(Br)c1C	HEK293 tox 5.62µM
CC(N)C(=O)NCC(=O)NC1CSSCC(C(=O)O)NC(=O)C(CO)NC(=O)C(C(C)O)NC(=O)C(Cc2ccccc2)NC(=O)C(C(C)O)NC(=O)C(CCCCN)NC(=O)C(Cc2c[nH]c3ccccc23)NC(=O)C(Cc2ccccc2)NC(=O)C(Cc2ccccc2)NC(=O)C(CC(N)=O)NC(=O)C(CCCCN)NC1=O (configuration not stated)	none (no result: GLP1R inv ag, PTHR1 agonist, HEK293 tox)
COc1ccc(CN2CCC(CO)(Cc3ccccc3C(F)(F)F)CC2)c(F)c1	GLP1R inv ag 8.9µM, HEK293 tox inconclusive
COc1ccc(NC(=O)C2C(c3ccccc3)C2(Cl)Cl)cc1 (configuration not stated)	GLP1R inv ag 10µM
O=C(CN1C(=O)CNC1=O)Nc1cc(Cl)cc(Cl)c1	GLP1R inv ag inconclusive
Cc1ccc(C(C(=O)NC2CCCC2)N(C(=O)Cc2cccs2)c2ccc3c(c2)OCCO3)cc1 (configuration not stated)	GLP1R inv ag 10µM
O=C(Nc1ncccc1O)c1cc2ccccc2o1	GLP1R inv ag 11µM, HEK293 tox inconclusive
COc1c2ccc(C(=O)NCCCCc3ccccc3)cc2nn1C	none
CN1CCN(c2cc(N3CCN(C(=O)c4ccco4)CC3)c3c4c(onc24)-c2ccccc2C3=O)CC1	GLP1R inv ag inconclusive, HEK293 tox inconclusive
Cc1cc(NC(=O)CCCSc2nc(-c3ccco3)cc(C(F)(F)F)n2)n(-c2ccccc2)n1	GLP1R inv ag 8.9µM
Brc1cc(Cc2nnc(-c3ccccc3)o2)c(Br)s1	GLP1R inv ag inconclusive
CCOC(=O)c1nnn(-c2nonc2N)c1COc1cc(C)c(Cl)c(C)c1	GLP1R inv ag 8.91µM
CCOC(=O)C(C)N1C(=O)S/C(=C/c2cc(C)n(-c3ccncc3)c2C)C1=O (configuration not stated)	GLP1R inv ag inconclusive
CCOc1ccc(NC(=O)c2ccc(F)c(S(=O)(=O)N(Cc3ccc(C(=O)OC)cc3)Cc3ccc(OC)c(OC)c3)c2)cc1	none (no result: GLP-1R agonist)
Cc1ccc(-n2nc3c(N4CCC(C(=O)NC5CCC(C)CC5)CC4)nnc(C)c3c2C)cc1 (configuration not stated)	none (no result: GLP-1R agonist)
C/C(=N\NC(=O)c1ccc(Cl)cc1)c1ccc(Br)s1	none
CCCCCCC(C)OC(=O)Nc1cccc2ccccc12 (configuration not stated)	GLP1R inv ag 8.9µM
COc1cc(/C=C/c2ccc3cccc(O)c3n2)cc(OC)c1OC	GLP1R inv ag inconclusive, HEK293 tox inconclusive
CC(C)(C)c1ccc(OCCOc2ccc(C(C)(C)C)cc2NC=O)c(NC=O)c1	GLP1R inv ag 4.5µM
O=C(COC(=O)c1cc(=O)c2ccccc2o1)NCc1ccc(Cl)cc1	none
CCOC(=O)C1=CN(Cc2cccc(F)c2)S(=O)(=O)N(C)C1c1ccc(F)c(Cl)c1 (configuration not stated)	GLP1R inv ag 10µM
COc1ccc(NC(=O)Nc2cccc3c2O[C@H](CN(C)C(=O)Nc2c(C)noc2C)[C@@H](C)CN([C@H](C)CO)C3=O)cc1	none
CC(C)NC(=S)N=Nc1c(O)[nH]c2ccc([N+](=O)[O-])cc12	GLP1R inv ag inconclusive, HEK293 tox 2.51µM
COc1ccc(C(=O)CN2CCN(CCN3C(=O)c4cccc5cccc(c45)C3=O)CC2)cc1	GLP1R inv ag inconclusive
Cc1ccc2nc(N3CCN(CCO)CC3)nc(-c3ccccc3)c2c1	GLP1R inv ag 6.3µM
CC(C)CNS(=O)(=O)c1ccc(CCC(=O)Nc2cc(Cl)ccc2Oc2ccccc2)cc1	GLP1R inv ag 12.6µM
COc1cccc(NC(=O)CSc2nc3c(sc4ccccc43)c(=O)n2CCCN2CCCC2)c1	GLP1R inv ag 10µM, PTHR1 agonist inconclusive, HEK293 tox inconclusive
COc1ccc(C(=O)/C=C2\C(=O)Nc3ccc(Br)cc32)cc1	GLP1R inv ag inconclusive, HEK293 tox inconclusive
COc1ccc(-c2c(C)nc3c(-c4ccccn4)cnn3c2N)cc1	GLP1R inv ag inconclusive, HEK293 tox 10µM
Cc1nc2c(-c3ccc(F)cc3)cnn2c(N)c1-c1ccc(F)cc1	GLP1R inv ag 2µM
CCCC[C@@H](CN[C@H](C)CNC)NCC1CCC(C(C)(C)C)CC1 (some centres not stated)	GLP1R inv ag 11µM, HEK293 tox inconclusive
